Test results reported in PubChem BioAssay (EPA / NIEHS).
Results filed as inconclusive are left out. Active and inactive are the calls of the source. The calls were made as follows, unless noted: active = hit-call score of the fitted dose curve at least 0.9, where 1 is the maximum; inactive = score below 0.9.

Experiments:
[1] = molecular target: human RAR-related Orphan Receptor beta (RORb), RORB (gene 6096) (UniProt Q92753); assay: ATG_RORb_TRANS: Attagene TRANS-FACTORIAL HepG2 Assay for human RAR-related Orphan Receptor beta (RORb) (AID 2283010; active = hit-call score of the fitted dose curve at least 0.9, where 1 is the maximum)
Sequence of human RAR-related Orphan Receptor beta (RORb), RORB (gene 6096) (Q92753 whole entry, looked up, the tested form may be a part): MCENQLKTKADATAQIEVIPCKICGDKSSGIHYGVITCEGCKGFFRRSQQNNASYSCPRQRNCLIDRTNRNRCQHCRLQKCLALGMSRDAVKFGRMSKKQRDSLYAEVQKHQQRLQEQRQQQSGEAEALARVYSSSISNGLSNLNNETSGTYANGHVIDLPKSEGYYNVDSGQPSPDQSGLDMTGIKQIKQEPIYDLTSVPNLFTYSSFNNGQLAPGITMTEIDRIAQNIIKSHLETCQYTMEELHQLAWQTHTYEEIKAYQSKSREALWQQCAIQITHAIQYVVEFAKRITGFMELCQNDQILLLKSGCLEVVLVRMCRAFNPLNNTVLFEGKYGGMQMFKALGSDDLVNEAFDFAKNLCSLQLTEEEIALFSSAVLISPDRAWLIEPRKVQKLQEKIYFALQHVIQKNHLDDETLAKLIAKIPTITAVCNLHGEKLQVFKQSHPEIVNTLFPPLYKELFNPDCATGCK
In short: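 HepG2 cells were transiently transfected with multiplexed GAL4-UAS reporter units expressing chimeric nuclear receptor–GAL4 proteins, then dosed for 24 h. Reporter mRNA was quantified by RT-PCR with fluorescent labelling and capillary electrophoresis; gain of signal was fitted relative to DMSO.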

[2] = molecular target: Retinoic acid receptor RXR-alpha (Homo sapiens) (UniProt P19793); assay: ATG_RXRa_TRANS: Attagene TRANS-FACTORIAL HepG2 Assay for human Retinoid X Receptor alpha (RXRa) (AID 2283012; active = hit-call score of the fitted dose curve at least 0.9, where 1 is the maximum)
Sequence of Retinoic acid receptor RXR-alpha (Homo sapiens) (P19793 whole entry, looked up, the tested form may be a part): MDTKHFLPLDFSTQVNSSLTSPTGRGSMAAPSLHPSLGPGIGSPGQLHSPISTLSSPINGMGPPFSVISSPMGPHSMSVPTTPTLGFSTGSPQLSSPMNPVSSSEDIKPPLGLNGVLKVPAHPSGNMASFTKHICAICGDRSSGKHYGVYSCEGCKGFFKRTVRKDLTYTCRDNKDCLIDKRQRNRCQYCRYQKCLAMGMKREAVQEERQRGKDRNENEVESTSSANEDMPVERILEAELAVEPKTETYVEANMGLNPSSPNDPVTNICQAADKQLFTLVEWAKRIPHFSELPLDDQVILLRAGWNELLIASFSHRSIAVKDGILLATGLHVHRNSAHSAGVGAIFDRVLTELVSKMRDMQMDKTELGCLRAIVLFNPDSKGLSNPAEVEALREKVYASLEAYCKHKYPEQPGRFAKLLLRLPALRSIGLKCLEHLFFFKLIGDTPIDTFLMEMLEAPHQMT
In short: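 HepG2 cells transiently transfected with multiplexed GAL4-UAS reporter units and chimeric NR-GAL4 fusions, dosed 24 h. Reporter mRNA measured by RT-PCR, FAM labelling, HpaI digestion and capillary electrophoresis; gain-of-signal fitted relative to DMSO baseline.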

[3] = molecular target: human Retinoid X Receptor beta (RXRb), RXRB (gene 6257) (UniProt P28702); assay: ATG_RXRb_TRANS: Attagene TRANS-FACTORIAL HepG2 Assay for human Retinoid X Receptor beta (RXRb) (AID 2283013; active = hit-call score of the fitted dose curve at least 0.9, where 1 is the maximum)
Sequence of human Retinoid X Receptor beta (RXRb), RXRB (gene 6257) (P28702 whole entry, looked up, the tested form may be a part): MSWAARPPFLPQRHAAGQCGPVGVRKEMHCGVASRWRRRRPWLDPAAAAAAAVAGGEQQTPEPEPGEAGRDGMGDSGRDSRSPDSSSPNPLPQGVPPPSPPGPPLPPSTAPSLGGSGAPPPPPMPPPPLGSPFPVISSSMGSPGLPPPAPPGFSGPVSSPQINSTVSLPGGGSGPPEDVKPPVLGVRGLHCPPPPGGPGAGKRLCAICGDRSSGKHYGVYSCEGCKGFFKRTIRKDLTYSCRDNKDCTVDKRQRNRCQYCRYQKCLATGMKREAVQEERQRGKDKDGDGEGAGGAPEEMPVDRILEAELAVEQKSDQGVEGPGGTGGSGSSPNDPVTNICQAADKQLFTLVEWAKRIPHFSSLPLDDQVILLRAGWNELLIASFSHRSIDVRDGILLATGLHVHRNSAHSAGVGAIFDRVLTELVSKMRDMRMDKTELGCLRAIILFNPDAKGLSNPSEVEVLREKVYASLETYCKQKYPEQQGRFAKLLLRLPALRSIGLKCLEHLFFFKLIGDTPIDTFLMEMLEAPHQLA
In short: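 HepG2 cells transiently transfected with multiplexed reporter units driven by GAL4-UAS and exogenous chimeric NR-Gal4 proteins; treated 24 h. Reporter mRNA measured by RT-PCR, 6-FAM labelling and capillary electrophoresis; gain-of-signal fitted versus DMSO baseline.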

[4] = read-out: E-selectin (Homo sapiens) (UniProt P16581); assay: BSK_3C_Eselectin: BioMAP Diversity Plus: 3C Assay for Eselectin Biomarker Activity (AID 2283015); conditions: primary human endothelial cells (HUVEC); actives raise or lower the signal;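 also: cell surface E-selectin protein quantified by ELISA 24 h after dosing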
In short: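 E-selectin ELISA readout, fitted bidirectionally relative to DMSO, taken 24 h post-dosing in HUVEC cultures of the 3C system. Overt cytotoxicity tracked with sulforhodamine B staining of parallel wells.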

[5] = read-out: Interleukin-1 alpha (IL1a), IL1A (gene 3552); assay: BSK_BE3C_IL1a: BioMAP Diversity Plus: BE3C Assay for Interleukin-1 alpha (IL1a) Biomarker Activity (AID 2283016); conditions: primary human bronchial epithelial cells; actives raise or lower the signal
In short: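 Human primary bronchial epithelial cells (BE3C system) were dosed with compound and IL-1a measured by ELISA 24 h later. Activity was fitted bidirectionally against DMSO baseline; cytotoxicity was tracked in parallel cultures by SRB total-protein staining.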

[6] = read-out: Monocyte Chemoattractant Protein-1 (MCP1), CCL2 (gene 6347); assay: BSK_3C_MCP1: BioMAP Diversity Plus: 3C Assay for Monocyte Chemoattractant Protein-1 (MCP1) Biomarker Activity (AID 2283017); conditions: primary human endothelial cells (HUVEC); actives raise or lower the signal
In short: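 MCP-1 was measured by ELISA 24 h after dosing in primary HUVEC 3C cultures and fitted in both directions relative to DMSO; cytotoxicity was checked by SRB total-protein staining in parallel wells.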

[7] = read-out: Monocyte Chemoattractant Protein-1 (MCP1), CCL2 (gene 6347); assay: BSK_4H_MCP1: BioMAP Diversity Plus: 4H Assay for Monocyte Chemoattractant Protein-1 (MCP1) Biomarker Activity (AID 2283018); conditions: primary human endothelial cells (HUVEC); actives raise or lower the signal
In short: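 Human umbilical vein endothelial cells (4H system) dosed with chemical; MCP-1 measured by ELISA 24 h after dosing. Bidirectional curve fitting against DMSO negative control as baseline; parallel SRB total-protein staining tracks overt cytotoxicity.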

[8] = read-out: Human Leukocyte Antigen - DR isotype (HLADR), HLA-DRA (gene 3122); assay: BSK_3C_HLADR: BioMAP Diversity Plus: 3C Assay for Human Leukocyte Antigen - DR isotype (HLADR) Biomarker Activity (AID 2283019); conditions: primary human endothelial cells (HUVEC); actives raise or lower the signal;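 also: ELISA of cell-surface HLA-DR on HUVEC 24 h after dosing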
In short: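 Bidirectional fitting against DMSO was applied to the HLA-DR ELISA signal from human umbilical vein endothelial cells, 24 h post-dose. Cytotoxicity came from parallel SRB total-protein staining; 3C proliferation was counted by SRB at 48 h.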

[9] = read-out: Interleukin-8 (IL8), CXCL8 (gene 3576); assay: BSK_3C_IL8: BioMAP Diversity Plus: 3C Assay for Interleukin-8 (IL8) Biomarker Activity (AID 2283020); conditions: primary human endothelial cells (HUVEC); actives raise or lower the signal
In short: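 Primary human umbilical vein endothelial cells (3C system) were exposed to test chemical for 24 h, then IL-8 was quantified by ELISA. Responses were fitted bidirectionally against DMSO vehicle as baseline.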

[10] = read-out: Monokine induced gamma interferon (MIG), CXCL9 (gene 4283); assay: BSK_3C_MIG: BioMAP Diversity Plus: 3C Assay for Monokine induced gamma interferon (MIG) Biomarker Activity (AID 2283021); conditions: primary human endothelial cells (HUVEC); actives raise or lower the signal
In short: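 Primary human umbilical vein endothelial cells in the 3C system were exposed to chemical for 24 h, after which MIG was quantified by ELISA. Activity was fitted bidirectionally against DMSO as negative control and baseline.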

[11] = BSK_3C_SRB: Viability Assessment in the BioMAP Diversity Plus: 3C Assay (AID 2283023); conditions: primary human endothelial cells (HUVEC);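 also: fitted both ways against DMSO so a hit may be signal rise or drop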
In short: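 Cytotoxicity readout in parallel HUVEC 3C cultures: after 24 h compound exposure, cells fixed with 10% TCA, stained with 0.1% SRB and read at 560 nm. Gain or loss relative to DMSO fitted.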

[12] = read-out: Matrix Metallopeptidase 1 (MMP1), MMP1 (gene 4312); assay: BSK_BE3C_MMP1: BioMAP Diversity Plus: BE3C Assay for Matrix Metallopeptidase 1 (MMP1) Biomarker Activity (AID 2283024); conditions: primary human bronchial epithelial cells; actives raise or lower the signal
In short: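 Primary human bronchial epithelial cells were dosed with test chemicals, and MMP1 levels were measured by ELISA 24 h later. Data were fitted bidirectionally against DMSO as the negative control and activity baseline.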

[13] = BSK_3C_Vis: BioMAP Diversity Plus: 3C Assay for Morphology Visualization (AID 2283025); conditions: primary human endothelial cells (HUVEC);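 also: fitted both ways so gain or loss versus DMSO counts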
In short: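 Human umbilical vein endothelial cells in the 3C system were imaged by light microscopy 24 h after chemical dosing to record cell morphology. Activity was fitted bidirectionally against DMSO as negative control and baseline; the endpoint serves as a background control.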

[14] = read-out: Pselectin, SELP (gene 6403); assay: BSK_4H_Pselectin: BioMAP Diversity Plus: 4H Assay for Pselectin Biomarker Activity (AID 2283026); conditions: primary human endothelial cells (HUVEC); actives raise or lower the signal
In short: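 Primary human umbilical vein endothelial cells were exposed to test chemical for 24 h, then cell-surface P-selectin was quantified by ELISA. Activity was fitted bidirectionally against DMSO as negative control and baseline.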

[15] = BSK_4H_SRB: Viability Assessment in the BioMAP Diversity Plus: 4H Assay (AID 2283027); conditions: primary human endothelial cells (HUVEC);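 also: cells exposed to compound for 24 h before staining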
In short: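 Human umbilical vein endothelial cells were dosed with chemical and, after 24 h, fixed with 10% TCA, stained with 0.1% sulforhodamine B, and read at 560 nm to give total protein as a cytotoxicity measure. Bidirectional fitting relative to DMSO control.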

[16] = BSK_BE3C_SRB: Viability Assessment in the BioMAP Diversity Plus: BE3C Assay (AID 2283028); conditions: primary human bronchial epithelial cells
In short: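 Cytotoxicity read-out: SRB (0.1%) staining of TCA-fixed (10%) human lung bronchial epithelial cells, absorbance 560 nm, 24 h post-dosing. Curves fitted both directions relative to DMSO.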

[17] = read-out: Thrombomodulin, THBD (gene 7056); assay: BSK_3C_Thrombomodulin: BioMAP Diversity Plus: 3C Assay for Thrombomodulin Biomarker Activity (AID 2283029); conditions: primary human endothelial cells (HUVEC); actives raise or lower the signal
In short: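 Primary human umbilical vein endothelial cells (3C system) were exposed to chemical for 24 h, then thrombomodulin levels were measured by ELISA. Activity was fitted bidirectionally against the DMSO negative control as baseline.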

[18] = read-out: Urokinase-type plasminogen activator receptor (uPAR), PLAUR (gene 5329); assay: BSK_4H_uPAR: BioMAP Diversity Plus: 4H Assay for Urokinase-type plasminogen activator receptor (uPAR) Biomarker Activity (AID 2283030); conditions: primary human endothelial cells (HUVEC); actives raise or lower the signal
In short: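 uPAR level read by ELISA on HUVEC cultures (BioMAP 4H) 24 h post-dosing, analyzed for gain or loss relative to DMSO. Parallel SRB staining assessed overt cytotoxicity.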

[19] = read-out: Vascular endothelial growth factor receptor 2 (Homo sapiens) (UniProt P35968); assay: BSK_4H_VEGFRII: BioMAP Diversity Plus: 4H Assay for Vascular endothelial growth factor receptor 2 (VEGFR2) Biomarker Activity (AID 2283031); conditions: primary human endothelial cells (HUVEC); actives raise or lower the signal
In short: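 Measured by ELISA after 24 h of compound treatment: VEGFR2 on primary human umbilical vein endothelial cells, fitted in both directions relative to DMSO. Parallel cultures received SRB staining (560 nm) for overt cytotoxicity.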

[20] = molecular target: human Vitamin D Receptor (VDR), VDR (gene 7421) (UniProt P11473); assay: ATG_VDR_TRANS: Attagene TRANS-FACTORIAL HepG2 Assay for human Vitamin D Receptor (VDR) (AID 2283022; active = hit-call score of the fitted dose curve at least 0.9, where 1 is the maximum)
Sequence of human Vitamin D Receptor (VDR), VDR (gene 7421) (P11473 whole entry, looked up, the tested form may be a part): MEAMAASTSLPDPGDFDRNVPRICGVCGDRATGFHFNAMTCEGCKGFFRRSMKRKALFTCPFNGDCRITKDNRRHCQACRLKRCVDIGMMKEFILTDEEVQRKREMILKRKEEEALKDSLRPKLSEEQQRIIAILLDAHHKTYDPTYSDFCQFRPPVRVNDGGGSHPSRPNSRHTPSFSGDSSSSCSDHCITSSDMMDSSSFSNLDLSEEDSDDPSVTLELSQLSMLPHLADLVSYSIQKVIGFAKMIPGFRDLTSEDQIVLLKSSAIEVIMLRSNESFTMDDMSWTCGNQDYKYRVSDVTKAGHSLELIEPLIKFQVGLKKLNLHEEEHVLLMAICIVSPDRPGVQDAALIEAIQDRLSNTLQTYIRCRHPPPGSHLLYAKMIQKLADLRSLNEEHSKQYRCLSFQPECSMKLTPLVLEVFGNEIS
In short: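 Transactivation by an exogenous VDR-Gal4 chimera in transiently transfected HepG2 cells was measured as reporter transcript level 24 hours after chemical treatment. RT-PCR products were analysed by capillary electrophoresis and fitted in the positive direction relative to DMSO.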

Measured: AC50

Sequence of E-selectin (Homo sapiens) (P16581 whole entry, looked up): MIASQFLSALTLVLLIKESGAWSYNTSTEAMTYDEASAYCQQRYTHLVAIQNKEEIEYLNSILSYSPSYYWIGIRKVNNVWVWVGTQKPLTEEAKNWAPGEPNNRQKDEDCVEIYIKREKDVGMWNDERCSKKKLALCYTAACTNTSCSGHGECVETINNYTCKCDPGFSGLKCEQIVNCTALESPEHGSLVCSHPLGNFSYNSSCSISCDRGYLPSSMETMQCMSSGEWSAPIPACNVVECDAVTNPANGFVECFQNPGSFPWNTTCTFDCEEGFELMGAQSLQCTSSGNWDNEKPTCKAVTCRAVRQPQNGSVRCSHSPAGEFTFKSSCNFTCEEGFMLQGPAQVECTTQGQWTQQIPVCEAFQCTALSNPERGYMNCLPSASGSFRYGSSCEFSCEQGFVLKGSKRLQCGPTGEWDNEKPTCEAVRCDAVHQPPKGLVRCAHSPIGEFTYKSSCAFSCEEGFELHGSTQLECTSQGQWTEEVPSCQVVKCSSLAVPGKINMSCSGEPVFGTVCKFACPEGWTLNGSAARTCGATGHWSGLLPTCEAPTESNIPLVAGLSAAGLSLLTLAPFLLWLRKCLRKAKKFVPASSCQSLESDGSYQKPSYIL

C=CCOC(=O)c1ccccc1C(=O)OCC=C
not listed: [20]
inactive: all other assays above

CN1CCCC1=O
active: [3] 31.5 µM
not listed: [16]
inactive: all other assays above

O=C(O)CCCCC(=O)O
not listed: [16] | [20]
inactive: all other assays above
